# Bioassay records from PubChem BioAssay.
# Shown are actives, neighbours in structure and some others; about 9% of the full set was active somewhere.
# HPGD block – qHTS Assay for Inhibitors of HPGD (15-Hydroxyprostaglandin Dehydrogenase) | AID 894, 2007 | hit rate 4.3% among 150,000 | 15-hydroxyprostaglandin dehydrogenase [NAD(+)] (Homo sapiens), P15428 | Potency, µM, without a hit: at the top dose activity change, negative = inhibition, most hits filed as inhibitors | purified HPGD, NADH fluorescence kinetic, PGE2 substrate; further: potency means the concentration at half of the fitted maximal effect
# Target sequence (P15428 whole entry, looked up): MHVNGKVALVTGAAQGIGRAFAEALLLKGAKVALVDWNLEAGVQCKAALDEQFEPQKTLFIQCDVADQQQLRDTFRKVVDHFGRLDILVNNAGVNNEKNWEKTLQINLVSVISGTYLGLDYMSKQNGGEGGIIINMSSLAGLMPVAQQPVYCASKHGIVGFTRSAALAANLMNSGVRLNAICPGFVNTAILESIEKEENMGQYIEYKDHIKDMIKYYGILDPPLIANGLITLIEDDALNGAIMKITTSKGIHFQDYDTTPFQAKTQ
#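 20 nM HPGD preincubated 15 min at room temperature with compound in 50 mM Tris-HCl pH 8, 0.01% Tween 20. Started with 1 mM NAD+ and 30 uM prostaglandin E2; NADH fluorescence (360/450 nm) read 5 times over 30-s intervals, last minus first.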
# IMPase cell inh – qHTS Assay for Identifying the Cell-Membrane Permeable IMPase Inhibitors; CHO-M1 cells, IP1 accumulation, HTRF TR-FRET ratio; inhibition (IP1 accumulation), % at 46.1 µM; 120,000 tested, under 10 active; active means well fitted curve in the direction sought with a large enough effect in the signal ratio, not every such curve was filed as active; inconclusive means small, poorly fitted or top-dose-only effect, or a change in a side signal; inactive means no such curve, though single readings can be large or run the other way; the % refers to the signal ratio;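 further: cells stimulated with carbachol in lithium chloride buffer; plate controls were DMSO basal wells for no effect and reference inhibitor wells for full effect; higher means more IMPase inhibition seen as more IP1 and lower FRET ratio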
# Target sequence (P97697 whole entry, looked up): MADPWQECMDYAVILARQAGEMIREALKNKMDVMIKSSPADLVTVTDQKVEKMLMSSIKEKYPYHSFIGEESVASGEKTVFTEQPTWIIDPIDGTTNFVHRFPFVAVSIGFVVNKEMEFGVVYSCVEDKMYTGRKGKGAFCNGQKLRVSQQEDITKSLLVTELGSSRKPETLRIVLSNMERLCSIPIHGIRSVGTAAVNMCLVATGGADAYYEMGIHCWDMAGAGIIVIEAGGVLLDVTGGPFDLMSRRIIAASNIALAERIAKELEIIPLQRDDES
#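 In this qHTS, compounds (final up to 46 uM) act on CHO-M1 cells that are then activated through the M1 receptor with carbachol, in pH 7.4 buffer containing 50 mM LiCl, for 30 min. IP1 accumulation is quantified by the IP-One immunoassay.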
# ALDH1A1 block – qHTS Assay for Inhibitors of Aldehyde Dehydrogenase 1 (ALDH1A1); Purified ALDH1A1, NADH fluorescence, propionaldehyde substrate; Aldehyde dehydrogenase 1A1 (Homo sapiens), P00352; Potency, µM (doses to about 75.3 µM), inactives show at the top dose activity, negative = inhibition, usual class: inhibitors; hit rate 7.3% among 220,000;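 further: potency means the concentration at half of the fitted maximal effect; plate controls were no enzyme wells and a reference inhibitor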
# * hit, by the source's call; ? = inconclusive; / = no result given; [ ] = dose if it differs, or a comment. Unless noted, the call rests on the fitted dose curve; in most records, active means well fitted inhibition curve with a large enough effect (not every such curve was filed as active); inconclusive means small, poorly fitted or top-dose-only effect, or another doubt; inactive means no such curve, though single readings can be large or run the other way. Unless noted, on the % scale 0 is the no-effect control and ±100 the full control effect.
SMILES,HPGD block,IMPase cell inh,ALDH1A1 block
C=C(C)CNC(=S)N=Nc1c(O)[nH]c2ccc([N+](=O)[O-])cc12,/,/,-6.8%
CCOc1ccc(NS(=O)(=O)N(C)C)cc1,-27.5%,7.9,-0.5%
CCOc1cccc(=O)c2c(C)n(Cc3ccccc3)c(C)c12,/,/,-11.8%
CCc1ccc(C2=C/C(=C/c3cccnc3)C(=O)O2)cc1,-23.3%,/,-7.4%
CCOC(=O)Cc1csc(NC(=S)NC(=O)c2ccccc2)n1,-7.7%,/,-18.0%
COCCNC(=O)CSc1nc(-c2ccccc2)cs1,31.6µM*,?,0.4%
CCOC(=O)c1c(NC(=S)Nc2ccc(F)cc2)sc2c1CCC2,0.9%,-15.4,-11.5%
Cc1ccc(S(=O)(=O)N2CCC(C(=O)NNC(=O)c3cccnc3)CC2)cc1,/,/,4.3%
Cc1ccc(C(=O)/C=C/c2ccco2)c(O)c1,-16.9%,/,?
C=CCOc1ccc2c(c1)c(=O)cc(C(=O)O)n2CC,/,/,-8.7%
N=C1C(c2ccc(Br)cc2)=C(O)C2CCc3ccccc3N12 (stereo not given),-8.7%,-2.9,-4.9%
O=C(CSC(=S)N1CCCCC1)N1N=CCC1c1ccccc1 (stereo not given),-14.6%,1.5,?
CCOc1cc(/C=C2/SC(=S)NC2=O)ccc1OC(=O)c1ccco1,/,/,8.91µM*
FC(F)(F)c1n[nH]c(=S)n1/N=C/c1ccco1,-9.3%,5.2,-7.6%
c1cc(-c2nnc3sc(C4CCCCC4)nn23)ccn1,-12.4%,3.7,3.4%
COc1ccc(C(=O)Nc2nnc(C(C)C)s2)cc1OC,/,-3.0,/
CCCS(=O)(=O)c1nc(S(=O)(=O)c2ccc(C)cc2)c(NCCCN2CCOCC2)s1,-15.1%,6.5,14.1µM*
C=CCn1c(Cc2nc3ccccc3[nH]2)n[nH]c1=S,?,4.5,?
COc1ccc(NC(=S)Nc2ccccc2F)c(OC)c1,0.4%,-1.9,10.3%
CC1=C(C(=O)Nc2ccccc2F)C(c2cccs2)NC(=S)N1 (stereo not given),/,/,12.6µM*
O=C1c2cccc3cccc(c23)C(=O)N1/N=C/c1ccc(O)cc1O,-5.3%,/,0.8%
COc1ccc(N=Cc2ccc[nH]2)cc1,-6.6%,-14.7,?
CCOC(=O)N1CCN(c2ccc(C(=O)c3ccccc3)cc2F)CC1,28.2µM*,3.1,?
CCC(CC)C1C(C#N)=C(N)SC(N)=C1C#N,-22.0%,-1.1,?
NC(=O)SCC(=O)Nc1ccc(Cl)c(Cl)c1,-13.5%,-7.5,?
SMILES,HPGD block,IMPase cell inh,ALDH1A1 block
Cc1ccc2c(CSc3nnnn3C)cc(=O)oc2c1,/,/,-7.3%
COc1ccc2c(c1)CCC1C2CC[C@]2(C)[C@H](NCCCCCCN3C(=O)C=CC3=O)CC[C@@H]12 (stereo not given in full),/,6.7,/
c1cncc(-c2nc(Oc3ccc(-c4nnco4)cc3)c3c4c(sc3n2)CCCC4)c1,-20.6%,-1.0,-7.1%
CCc1nc2nc(C)cc(Nc3cc(C)ccc3C)n2n1,/,-7.8,/
COCC(=O)N1CCC2(CC1)CCN(c1ccccc1)CC2,1.0%,/,?
O=C(NCc1n[nH]c(=S)n1-c1ccc(F)cc1)c1ccc(S(=O)(=O)N2CCCC2)cc1,-25.9%,-0.8,15.8µM*
C=CCn1c(SCc2cc([N+](=O)[O-])cc3c2OCOC3)nc2cc(C(=O)O)ccc2c1=O,/,/,10µM*
CCCCCC(=O)CC[C@@H]1[C@@H](C/C=C\CCCC(=O)O)[C@@H](O)C[C@H]1O,-5.6%,/,-1.6%
CCN1CCN(C(=S)c2ccc(Br)cc2)CC1,-29.8%,-19.9,-1.1%
COc1ccc(CCC(=O)NCCCNC(=O)CCc2ccc(OC)cc2)cc1,-8.3%,/,-0.9%
O=[N+]([O-])c1cc(Cl)c2cccnc2c1O,/,/,-9.7%
COc1ccc(O)c(N)c1,/,/,25.1µM*
O=C(OC(C(=O)Nc1ccc(Cl)cc1C(F)(F)F)c1ccccc1)c1c(Cl)cccc1Cl (stereo not given),-7.9%,/,3.16µM*
CNC(=O)c1cc(C(=O)c2c(Cl)cccc2Cl)c[nH]1,/,/,0.5%
CCOC(=O)c1c(NC(=O)C[n+]2ccc(Cc3ccccc3)cc2)sc(C)c1C,/,/,0.708µM*
CN(C)c1ccc(C(=S)N2CCN(Cc3ccccc3)CC2)cc1,/,/,31.6µM*
Cc1ccc(-c2noc(C3CCCN(S(=O)(=O)c4ccc5ccccc5c4)C3)n2)o1 (stereo not given),20µM*,9.4,23.8µM*
O=C(O)/C=C\c1c2ccc(=O)c(O)c-2oc2c(O)c(O)ccc12,2.82µM*,/,2.7%[13.5 µM]
O=[N+]([O-])c1cc([N+](=O)[O-])c2c(=Nc3ccccc3)n(-c3ccccc3)n(O)c2c1,/,/,0.355µM*
CCN1C(=O)c2cccc3c(S(=O)(=O)Nc4ccc(OC)cc4OC)ccc1c23,-6.9%,-7.0,11.2µM*
O=C(NN1C(=O)C2CC=C(Cl)CC2C1=O)c1ccncc1 (stereo not given),/,/,5.4%
CC(C)NC(=O)c1onc(CSc2cccc3ccccc23)c1C(=O)O,22.4µM*,-1.9,?
CC(C)(C)c1ccc(S(=O)(=O)NCc2ccc(C(=O)N3CCCC3)cc2)cc1,?,-5.4,3.98µM*
CCCNC(=O)Nc1ccccc1SC,/,/,-10.8%
Cn1c2ccccc2c2nnc(SCc3nnc(-c4ccccc4)o3)nc21,/,/,3.6%
SMILES,HPGD block,IMPase cell inh,ALDH1A1 block
Cc1c(C(=O)NNC(=S)Nc2cccc(Cl)c2)nnn1-c1ccccc1,-28.8%,/,11.2µM*
CCc1cccc(NC(=O)Cn2c(=O)n(CCc3ccc(OC)c(OC)c3)c(=O)c3ccccc32)c1,/,3.6,/
CCCC(c1nnnn1Cc1ccc(F)cc1)N1CCN(CC)CC1 (stereo not given),/,/,22.4µM*
O=C(c1ccco1)N1CCN(C(c2ccc(Cl)cc2)c2nnnn2CC2CCCO2)CC1 (stereo not given),-6.6%,-10.8,?
OCCN1CCN(C(c2cccs2)c2ccc3cccnc3c2O)CC1 (stereo not given),3.55µM*,15.2,1.26µM*
COc1ccc(N2CCN(C(=O)c3ccc(C)cc3)CC2)c([N+](=O)[O-])c1,-26.3%,/,11.2µM*
COc1ccc(N(C(=O)c2cccnc2)S(=O)(=O)c2cccc([N+](=O)[O-])c2)cc1,/,/,-12.9%
NNC1=N[C@H]2CS(=O)(=O)C[C@H]2S1,3.4%,-5.4,15.1%
C/C(=C\C(=O)Nc1nccs1)c1ccccc1,15.8µM*,?,-4.5%
O=C(NCCO)C(=O)NCC1OCCCN1S(=O)(=O)c1cccs1 (stereo not given),-4.3%,/,17.8µM*
CCOC(=O)c1csc(-n2nc(C)cc2C(F)(F)F)n1,/,/,-11.4%
Cc1ccc(-n2c(SCC(=O)Nc3cc(S(=O)(=O)N4CCOCC4)ccc3Cl)nc3ccccc3c2=O)cc1,-4.6%,/,5.1%
